# CCHF vOTU inh: blocks the CCHF virus ovarian tumor domain protease | CCHFV vOTU protease, Pep-AMC fluorescence | inhibition, % at 11.5 µM | 370,000 compounds, 0.55% hits; in the data active = inhibition above about 30%; note: 0% = vehicle wells with enzyme and 100% = no enzyme wells
# BJeLR viability: kills HRASV12-expressing BJeLR cells | BJeLR (HRASV12) viability, CellTiter-Glo ATP luminescence, 48 h | inhibition, % (no concentration beside the values) | 300,000 compounds, 0.17% hits | AID 1554; in the data active = inhibition above about 50%
# SARS 3CLpro inh: SARS-CoV 3CLpro protease inhibition; P0C6X7; recombinant SARS-CoV 3CLpro, quenched FRET peptide cleavage; inhibition, % at 6 µM; 290,000 compounds, 0.14% hits; AID 1706; in the data active = inhibition above about 12%
# DUSP3 inh: blocks human VHR1 dual specificity phosphatase | P51452 | recombinant VHR phosphatase, pNPP absorbance | inhibition, % at 13.3 µM | 290,000 compounds, 0.52% hits | AID 1654; in the data active = inhibition above about 50%
# Target sequence (P51452 whole entry, looked up): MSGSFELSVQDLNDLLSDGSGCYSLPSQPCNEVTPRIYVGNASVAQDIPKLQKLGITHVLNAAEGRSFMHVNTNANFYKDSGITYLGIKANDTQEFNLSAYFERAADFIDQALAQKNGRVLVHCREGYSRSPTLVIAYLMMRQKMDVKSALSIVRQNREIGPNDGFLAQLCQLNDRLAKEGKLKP
# MazEF act: MazEF (E. coli) toxin RNase activation. FAM/BHQ RNA-DNA oligo cleavage fluorescence, 5 h. 350,000 compounds, 0.32% hits. P0AE70. activation, % at 20 µM. AID 504720; in the data active = activation above about 50%
# Target sequence (P0AE70 whole entry, looked up): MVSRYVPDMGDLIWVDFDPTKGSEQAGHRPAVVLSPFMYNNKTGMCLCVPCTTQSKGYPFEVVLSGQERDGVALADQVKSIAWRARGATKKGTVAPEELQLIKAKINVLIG
# Active calls of the source: *; nt = not tested or not shown; + = active, no number. Sampled rows, rich in hits. Any-hit rate of the full collection: about 1.4%.
SMILES,CCHF vOTU inh,BJeLR viability,SARS 3CLpro inh,DUSP3 inh,MazEF act
COc1ccc2nc(C)cc(SCC(=O)N/N=C/c3ccco3)c2c1,8,1,-4,22,-24
Cc1cccc(C(=O)Nc2ccc(C(=O)N3CCCCC3C)cc2)c1 (stereo not drawn),2,1,6,57*,-1
Cn1cc(C=C2C(=O)NC(=O)NC2=O)c2ccccc21,1,12,4,22,+
S=C(NCc1ccc2c(c1)OCO2)Nc1ccc(-c2nc3ccccc3[nH]2)cc1,9,8,-4,1,50*
CCOC(=O)c1cc(C)nc(SC)c1C#N,5,-8,-2,-14,6
CC(=O)c1ccc(NC(=S)N2CCN(CCN3C(=O)c4cccc5cccc(c45)C3=O)CC2)cc1,-7,3,-1,55*,0
COc1ccc(N(/N=C2\Sc3ccccc3C2=O)C(C)=O)cc1,1,-5,-5,14,0
Cc1ccc(S(=O)(=O)N(C)S(=O)(=O)c2ccc(C#N)cc2)cc1,nt,-7,6,53*,nt
Cc1cc[n+](-c2[nH]c(=O)sc2/C=N/N=C(\[O-])c2ccccc2)cc1,0,3,-5,-3,-19
COc1ccccc1Nc1ccc([N+](=O)[O-])cc1N,10,-15,3,53*,-1
COC(=O)[C@]12C[C@H](CC(=O)N3CCCCC3)C(=O)N(CCc3ccc(OC)c(OC)c3)C1=C[C@H](C1CCCC1)O[C@@H]2C,11,nt,nt,nt,nt
COc1ccc(CNC(=O)C(C)N2C(=O)NC(c3ccccc3)(c3ccccc3)C2=O)cc1 (stereo not drawn),0,nt,nt,nt,2
COP(=O)(O)C[C@@H]1CCc2cc(C)cc([C@H](CC(C)C)NC(=O)OCc3ccccc3)c2O1,16,nt,nt,nt,nt
Cc1cc(C)c2c(c1)c(C)cc1nnc(SCC(=O)c3cccs3)n12,nt,8,0,11,74*
CCOC(=O)[C@]12CCCC3=C1N(CCC3)C(=O)[C@@H](CC(=O)N1CCC(c3ccccc3)CC1)C2,2,nt,nt,nt,nt
O=S1(=O)c2c(cccc2N2CCC[C@@H]2CO)O[C@@H]2CCN1C2,5,nt,nt,nt,nt
COC(=O)[C@]12C[C@H](CC(=O)NCCC(C)C)C(=O)N(Cc3cccc4ccccc34)C1=C[C@H](COCc1ccccc1)O[C@@H]2C,13,nt,nt,nt,nt
CC(=O)C1=C(c2cccc([N+](=O)[O-])c2)N(C(C)=O)n2c(C)nnc2S1,-2,-7,0,16,52*
CC(C)C(=O)Nc1cccc(NC(=S)NC(=O)c2ccccc2Cl)c1,7,-3,1,-8,6
COc1ccc(Cn2c(C)nc3c(c2=O)c2nc4ccccc4nc2n3Cc2ccco2)cc1,12,nt,nt,nt,-18
CS(=O)(=O)N(Cc1ccc(C(=O)Nc2ccccc2Sc2ccccc2)cc1)c1ccccc1,8,1,13*,14,2
CCCCNC(=O)OCCCN1CCC2(CCC(c3ccccc3)CC2)C1 (stereo not drawn),0,nt,nt,nt,nt
Cc1nc(SCC(=O)c2cc3ccccc3oc2=O)c(C#N)c(-c2cccs2)c1C(=O)Nc1ccccc1,-7,-2,-2,3,61*
CC1CCCCC1NC1=NCCCS1 (stereo not drawn),nt,-1,-3,54*,nt
Cc1ccc(-n2c(SCC(=O)c3ccc4ccccc4c3)nnc2-c2cccnc2)cc1,-2,nt,nt,nt,nt
SMILES,CCHF vOTU inh,BJeLR viability,SARS 3CLpro inh,DUSP3 inh,MazEF act
CS(=O)(=O)N1CCN=C1SCc1ccc(Br)cc1,6,4,-4,8,4
COc1ccc(CN2CCC(CNC(=O)Nc3ccc(Cl)cc3)CC2)cc1,-4,nt,nt,nt,nt
Cc1ccc2nc(N3C(=O)C(O)=C(C(=O)c4ccco4)C3c3cccs3)sc2c1 (stereo not drawn),-6,-7,2,8,110*
CCc1ccc(/C=C2\SC(=S)N(CCC(=O)NCCCN3CCOCC3)C2=O)cc1,9,103*,2,9,-10
O=c1[nH]c2ccccc2n1C1=CCNCC1,3,13,0,52*,6
O=C(NCc1ccccc1)c1ccc(CS(=O)(=O)Cc2ccc(F)cc2)o1,11,-4,-3,60*,1
Nc1c(C(=O)NCc2ccc3c(c2)OCO3)nnn1CC(=O)Nc1ccc(Br)cc1,-5,8,8,-17,90*
COc1ccc(OC)c(/C=N/NC(=O)CSc2cc(C)nc3c(OC)cccc23)c1,-50,-2,3,53*,7
COCCCNC(=O)C(C#N)c1nc2ccccc2nc1N1CCCC1 (stereo not drawn),2,-4,-2,nt,739*
